Results from PubChem BioAssay (NCATS).
Several values for one entry are separate records, joined by “and”; a condition that tells them apart may be missing. Equal values may be shown once. Inconclusive results are not listed. A number with no mark means an inactive call. Activity calls are given as the source filed them. Calls come from the whole dose curve; as a rule, active = well fitted cell-killing curve with a large enough effect; inconclusive = small, poorly fitted or top-dose-only effect, or effect the other way; inactive = flat fitted curve, though single readings scatter.

system: HeLa; experiment: Primary qHTS to identify gynecologic anti-cancer compounds using libraries of approved drugs and bioactive compounds (AID 1345084); details: Gynecologic cancer cell panel viability, ATPlite luminescence, 48 h; series mostly up to 57.5 µM; activity change, negative = cytotoxicity: at the top concentration; note: nearly all actives have a fitted effect of over 55% in size
How it was run: (§1)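 Cytotoxicity screen measuring ATP content by luciferase luminescence. Each compound is applied at five concentrations for 48 h at 37 C with 5% CO2.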
% is set by controls: 0 for no effect and ±100 for the full control effect; potency is the fitted concentration of half-maximal effect.

SMILES	activity change, negative = cytotoxicity	Potency
CCc1cncnc1N1CCN(Cc2nc3ccc(C(F)(F)F)cc3[nH]2)CC1	-11.5%	–
N#CC[C@H](C1CCCC1)n1cc(-c2ncnc3[nH]ccc23)cn1	-0.664%	–
Cn1cnc([N+](=O)[O-])c1Sc1ncnc2nc[nH]c12	–	1.41 µM (active)
O=C(NOC[C@H](O)CO)c1ccc(F)c(F)c1Nc1ccc(I)cc1F	-11%	–
Cc1oncc1C(=O)Nc1ccc(C(F)(F)F)cc1	–	25.1 µM (active)
COc1ccccc1[C@H](c1cccc2ccccc12)[C@@](C)(C#N)C(=O)N1CCC(c2cccc(C(F)(F)F)c2)CC1	3.56%	–
C#Cc1cccc(Nc2ncnc3cc(OCCOC)c(OCCOC)cc23)c1	–	inactive
COc1cccc2cc(-c3nc(C4CCC(C(=O)O)CC4)n4ncnc(N)c34)[nH]c12 (centres undefined)	-36.3%	–
Cc1cc(Nc2nc(N[C@@H](C)c3ncc(F)cn3)ncc2Cl)n[nH]1	–	4.47 µM (active)
Nc1nc2c(ncn2COCCO)c(=O)[nH]1	-4.5%	–
CC1(C)CNc2cc(NC(=O)c3cccnc3NCc3ccncc3)ccc21	-8.09%	–
N[C@@H]1CONC1=O	14%	–
CNCc1ccc(-c2[nH]c3cc(F)cc4c3c2CCNC4=O)cc1	-5.89%	–
S=C(NCc1ccc2c(c1)OCO2)N1CCN(c2ncnc3c2oc2ccccc23)CC1	-11.6%	–
NC[C@H](O)c1ccc(O)c(O)c1	5.99%	–
CNC(=O)c1ccccc1Sc1ccc2c(/C=C/c3ccccn3)n[nH]c2c1	–	3.98 µM (active) and 3.55 µM (active)
CCCS(=O)(=O)Nc1ccc(F)c(C(=O)c2c[nH]c3ncc(Cl)cc23)c1F	-16%	–
Cc1ccc(-n2nc(C(C)(C)C)cc2NC(=O)Nc2ccc(OCCN3CCOCC3)c3ccccc23)cc1	-17.4%	–
Oc1ccc(C2CNCCc3c2cc(O)c(O)c3Cl)cc1 (centres undefined)	-5.67%	–

system: Hek293T; experiment: as above; details: Gynecologic cancer cell panel viability, ATPlite luminescence, 48 h, control line for the selectivity index; series mostly up to 57.5 µM; activity change, negative = cytotoxicity: at the top concentration
How it was run: as §1

SMILES	activity change, negative = cytotoxicity	Potency
CCc1cncnc1N1CCN(Cc2nc3ccc(C(F)(F)F)cc3[nH]2)CC1	-19.7%	–
N#CC[C@H](C1CCCC1)n1cc(-c2ncnc3[nH]ccc23)cn1	-7.14%	–
Cn1cnc([N+](=O)[O-])c1Sc1ncnc2nc[nH]c12	–	15.8 µM (active) and 28.2 µM (active)
O=C(NOC[C@H](O)CO)c1ccc(F)c(F)c1Nc1ccc(I)cc1F	-1.76%	–
Cc1oncc1C(=O)Nc1ccc(C(F)(F)F)cc1	–	14.1 µM (active)
CCc1cc(Nc2nccc(-c3c(-c4ccc(OC)c(C(=O)Nc5c(F)cccc5F)c4)nc4ccccn34)n2)c(OC)cc1N1CCC(N2CCN(S(C)(=O)=O)CC2)CC1	-14%	–
COc1ccccc1[C@H](c1cccc2ccccc12)[C@@](C)(C#N)C(=O)N1CCC(c2cccc(C(F)(F)F)c2)CC1	-11.7%	–
C#Cc1cccc(Nc2ncnc3cc(OCCOC)c(OCCOC)cc23)c1	–	inactive
Cc1cc(Nc2nc(N[C@@H](C)c3ncc(F)cn3)ncc2Cl)n[nH]1	-25.4%	–
Nc1nc2c(ncn2COCCO)c(=O)[nH]1	1.66%	–
CS(=O)(=O)c1cccc(CNc2nc(Nc3ccc4c(c3)CCC(=O)N4)ncc2C(F)(F)F)c1	-9.07%	–
CCOc1ccn(-c2ccc(F)cc2)c(=O)c1C(=O)Nc1ccc(Oc2ccnc(N)c2Cl)c(F)c1	-25.8%	–
CC1(C)CNc2cc(NC(=O)c3cccnc3NCc3ccncc3)ccc21	0.692%	–
N[C@@H]1CONC1=O	-7.56%	–
CNCc1ccc(-c2[nH]c3cc(F)cc4c3c2CCNC4=O)cc1	1.59%	–
NC[C@H](O)c1ccc(O)c(O)c1	21.8%	–
CNC(=O)c1ccccc1Sc1ccc2c(/C=C/c3ccccn3)n[nH]c2c1	–	10 µM (active) and 12.6 µM (active)
CCCS(=O)(=O)Nc1ccc(F)c(C(=O)c2c[nH]c3ncc(Cl)cc23)c1F	10%	–
Cc1ccc(-n2nc(C(C)(C)C)cc2NC(=O)Nc2ccc(OCCN3CCOCC3)c3ccccc23)cc1	-1.72%	–
Oc1ccc(C2CNCCc3c2cc(O)c(O)c3Cl)cc1 (centres undefined)	3.18%	–
